# Assay results reported in PubChem BioAssay (NCI).
# This is part of a sample that, as a whole, favours compounds with a hit. Of some 83,000 tested, about 20% had one in any assay.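 In brief: 96-well plates, 48 h treatment, single concentration, percent growth endpoint.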 Activity calls are given as the source filed them. How the source made its calls: active means growth percent below 10; inactive means the rest.
# Assays:
# Experiment in all cases: NCI-60 one-dose screen, 48 h (100 = growth as untreated, 0 = no growth, -100 = all killed)
# EKVX NSCLC = settings: 10 µM unless noted
# SN12C renal = settings: 10 µM unless noted
# UO-31 renal = settings: 10 µM unless noted
# TK-10 renal = settings: 10 µM unless noted
# ACHN renal = settings: 10 µM unless noted
# CAKI-1 renal = settings: 10 µM
# A498 renal = settings: 10 µM unless noted
# CCRF-CEM leukemia = settings: 10 µM unless noted
# RPMI-8226 leukemia = settings: 10 µM unless noted
# OVCAR-8 ovarian = settings: 10 µM unless noted
# OVCAR-5 ovarian = settings: 10 µM unless noted
# OVCAR-4 ovarian = settings: 10 µM unless noted
# SK-OV-3 ovarian = settings: 10 µM unless noted
# IGROV1 ovarian = settings: 10 µM unless noted
# HS 578T breast = settings: 10 µM unless noted
# NCI/ADR-RES ovarian = settings: 10 µM unless noted
# MOLT-4 leukemia = settings: 10 µM unless noted
# SR leukemia = settings: 10 µM unless noted
SMILES,growth (EKVX NSCLC),growth (SN12C renal),growth (UO-31 renal),growth (TK-10 renal),growth (ACHN renal),growth (CAKI-1 renal),growth (A498 renal),growth (CCRF-CEM leukemia),growth (RPMI-8226 leukemia),growth (OVCAR-8 ovarian),growth (OVCAR-5 ovarian),growth (OVCAR-4 ovarian),growth (SK-OV-3 ovarian),growth (IGROV1 ovarian),growth (HS 578T breast),growth (NCI/ADR-RES ovarian),growth (MOLT-4 leukemia),growth (SR leukemia)
C/C(=C(/c1ccc(O)cc1)c1ccc(OCCN2CCCC2)cc1)c1ccc(Cl)cc1,57.4% (inactive),66% (inactive),53.8% (inactive),84.5% (inactive),33.7% (inactive),41.9% (inactive),56.5% (inactive),43.6% (inactive),-4.71% (active),64.6% (inactive),60.1% (inactive),65.4% (inactive),76.7% (inactive),55.4% (inactive),48.4% (inactive),64.2% (inactive),–,–
c1cncc(-c2cn3nc(-c4c[nH]c5ccccc45)sc3n2)c1,72.5% (inactive),61.5% (inactive),44.6% (inactive),94.4% (inactive),72.3% (inactive),51.7% (inactive),47.9% (inactive),54.1% (inactive),63.1% (inactive),52.2% (inactive),43.4% (inactive),83.3% (inactive),86.2% (inactive),59.8% (inactive),57.8% (inactive),18.3% (inactive),–,–
Clc1ccccc1/C=C/c1nn2c(-c3ccncc3)nnc2s1,94.2% (inactive),103% (inactive),93.1% (inactive),126% (inactive),104% (inactive),87.9% (inactive),95.2% (inactive),97.6% (inactive),101% (inactive),103% (inactive),109% (inactive),103% (inactive),121% (inactive),102% (inactive),97.7% (inactive),106% (inactive),–,–
O=C1Nc2cc(OC(F)(F)F)ccc2Oc2ccc(-c3ccnc(N4CC[C@H](O)C4)c3)cc21,45.9% (inactive),7.37% (active),24% (inactive),75.6% (inactive),25.1% (inactive),23.9% (inactive),–,12.6% (inactive),17% (inactive),-14.4% (active),25.5% (inactive),48.5% (inactive),27.1% (inactive),16.8% (inactive),24.5% (inactive),9.76% (active),11.3% (inactive),-6.83% (active)
CCOC(=O)c1c(Nc2ccccc2)nn2c(-c3ccc(OC)c(OC)c3)ccnc12,77.1% (inactive),67.9% (inactive),42.9% (inactive),80.6% (inactive),54.8% (inactive),44.4% (inactive),–,30.9% (inactive),30.4% (inactive),50.5% (inactive),84.7% (inactive),72.4% (inactive),72% (inactive),102% (inactive),49.4% (inactive),48.9% (inactive),36.5% (inactive),23.6% (inactive)
O=C(Nc1cc(Cl)cc(Cl)c1)Nc1ccc2oc(=O)ccc2c1,17% (inactive),4.07% (active),3.75% (active),18.6% (inactive),4.26% (active),7.57% (active),-8.24% (active),–,1.84% (active),12.5% (inactive),36.4% (inactive),19.5% (inactive),25.7% (inactive),26.4% (inactive),39.4% (inactive),10.9% (inactive),12.4% (inactive),3.42% (active)
C/C(=C(/c1ccc(O)cc1)c1ccc(OCCN2CCCCCC2)cc1)c1ccccc1,59% (inactive),57.2% (inactive),29.4% (inactive),92.6% (inactive),58.7% (inactive),39.2% (inactive),74.6% (inactive),–,2.14% (active),69.2% (inactive),63.3% (inactive),68.4% (inactive),76.1% (inactive),61.9% (inactive),44.3% (inactive),65.6% (inactive),–,-24% (active)
Cc1ccc(-c2cc3nc(C(Cl)Cl)nc(-c4ccccc4)n3n2)cc1,99.6% (inactive),107% (inactive),91.8% (inactive),108% (inactive),47.5% (inactive),72.7% (inactive),–,101% (inactive),82.5% (inactive),92.9% (inactive),103% (inactive),103% (inactive),97.9% (inactive),94.3% (inactive),109% (inactive),79.5% (inactive),97% (inactive),85.3% (inactive)
COc1ccc(-c2ccnc3c(C#N)c(Nc4ccccc4)nn23)cc1OC,98.9% (inactive),89.8% (inactive),67.9% (inactive),65.8% (inactive),86.4% (inactive),60.2% (inactive),–,93.8% (inactive),78.3% (inactive),85.2% (inactive),83.2% (inactive),103% (inactive),100% (inactive),96.1% (inactive),84% (inactive),85.5% (inactive),84.9% (inactive),73.8% (inactive)
C=CCn1c(SCC(=O)Nc2cccc(C(=O)/C=C/c3ccc(Br)cc3)c2)nc2ccccc2c1=O,106% (inactive),88.8% (inactive),71.2% (inactive),102% (inactive),84.5% (inactive),73.7% (inactive),89.3% (inactive),–,-3.89% (active),81.6% (inactive),96.2% (inactive),87.9% (inactive),108% (inactive),93.6% (inactive),83.3% (inactive),91.5% (inactive),–,–
C/C(=N\NC(=S)Nc1ccc(Br)cc1)c1cc2ccccc2oc1=O,40.6% (inactive),35.2% (inactive),19.5% (inactive),42.4% (inactive),14.9% (inactive),9.07% (active),–,12.5% (inactive),16.3% (inactive),5.84% (active),41.3% (inactive),28.2% (inactive),26.1% (inactive),24.6% (inactive),20.5% (inactive),11.4% (inactive),18.1% (inactive),0.863% (active)
O=C1Nc2cc(OC(F)(F)F)ccc2Oc2ccc(-c3ccnc(N4CCNCC4)c3)cc21,41.2% (inactive),-26.9% (active),1.72% (active),27.8% (inactive),2.57% (active),-36.1% (active),–,-6.19% (active),-50.9% (active),20.9% (inactive),14.7% (inactive),48% (inactive),20.5% (inactive),-1.58% (active),2.5% (active),5.35% (active),-0.166% (active),-44% (active)
CS(=O)(=O)c1ccc2c(c1)c1c(n2C(=O)c2ccc(Cl)cc2)CCCC1,59.7% (inactive),41.2% (inactive),40.3% (inactive),67.6% (inactive),43.6% (inactive),37.1% (inactive),38.2% (inactive),–,15.4% (inactive),35.3% (inactive),50.3% (inactive),66.4% (inactive),90.3% (inactive),46.2% (inactive),-0.806% (active),25.7% (inactive),–,–
CC1(COc2ccc3ncc(C#Cc4cncc(C(=O)Nc5cc(C(C)(C)C)on5)c4)n3n2)COC1,41.5% (inactive),30.4% (inactive),26.9% (inactive),91.6% (inactive),30.6% (inactive),35.4% (inactive),–,39.5% (inactive),47.3% (inactive),35.5% (inactive),55.9% (inactive),55.6% (inactive),61.2% (inactive),25% (inactive),15.1% (inactive),22.2% (inactive),45.6% (inactive),34% (inactive)
Cc1cc(=O)n2nc(-c3c[nH]c4ccccc34)sc2n1,95.3% (inactive),94.5% (inactive),82.1% (inactive),128% (inactive),96.1% (inactive),99.8% (inactive),95.1% (inactive),–,128% (inactive),98.7% (inactive),101% (inactive),104% (inactive),103% (inactive),89.9% (inactive),96.4% (inactive),98% (inactive),–,–
O=C1Nc2ccc(Cl)cc2/C1=C/c1ccc(OCc2ccc(Br)cc2F)cc1,97.5% (inactive),103% (inactive),84.4% (inactive),116% (inactive),103% (inactive),84.3% (inactive),–,94.2% (inactive),95.8% (inactive),99.8% (inactive),101% (inactive),100% (inactive),98% (inactive),104% (inactive),102% (inactive),98.2% (inactive),98.9% (inactive),97.2% (inactive)
CCc1ccc(NC(=O)N[C@@H](Cc2cccc(F)c2)C(=O)N[C@@H]2C(=O)N3CCC[C@H]3C(=O)N3CCCC[C@H]3C(=O)N[C@@H](C)C(=O)N3C[C@H](C)C[C@H]3C(=O)O[C@H]2C)c(F)c1,31.1% (inactive),21% (inactive),26.3% (inactive),50.3% (inactive),27.4% (inactive),17.8% (inactive),–,33.9% (inactive),12.3% (inactive),23.1% (inactive),23.9% (inactive),23.9% (inactive),24.9% (inactive),35.9% (inactive),26.3% (inactive),18.4% (inactive),32% (inactive),21.2% (inactive)
